# Source: PubChem BioAssay
# In the library only some 10% were active in any assay of this set; here they are far more common.
# Pf growth 96h – P. falciparum growth inhibition at 96 hours; P. falciparum luciferase reporter growth, 96 h; Potency, µM (series often up to 28.7 µM), inactives show top-dose activity change, negative = inhibition, usual class: inhibitors; hit rate 6.9% among 320,000; active = well fitted inhibition curve with a large enough effect; inconclusive = small, poorly fitted or top-dose-only effect, or another doubt; inactive = no such curve, though single readings can be large or run the other way; note: % is set by controls: 0 for no effect and ±100 for the full control effect
#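 Delayed-death screen, second-generation endpoint: infected erythrocytes, 2% hematocrit, 0.05% parasitemia final; 96 hours at 37 C, 5% CO2; luciferase detection reagent; luminescence decrease equals reduced growth.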
# NS1 inh – influenza NS1 inhibition; hit rate 0.4% among 270,000; Potency, µM (doses to about 46.1 µM), without a hit: at the top dose activity, positive = more growth; note: actives are rising curves; nearly all actives have a fitted effect of over 50% in size
#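 OD600 was taken as the measure of yeast growth restored by compound in an NS1-expressing S. cerevisiae strain. Cells had been washed out of glucose medium and diluted 1:100 into galactose -URA medium, pH 6.0.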
# SARS PLpro yeast – inhibitors of SARS-CoV papain-like protease in yeast; S. cerevisiae expressing SARS-CoV PLpro, growth rescue; Potency, µM (titrated, usually from 32.9 µM), for the others: top-dose activity, positive = growth rescue, usual class: activators; hit rate 0.19% among 330,000; AID 485353; note: 0% is about no effect; nearly all actives have a fitted effect of over 55% in size
# Pf growth 48h – P. falciparum growth inhibition at 48 hours (one generation) | hit rate 5.9% among 310,000 | Potency, µM (doses to about 28.7 µM), for the others: at the highest dose activity change, negative = inhibition, actives largely listed as inhibitors | P. falciparum luciferase growth in erythrocytes, 48 h; active = well fitted inhibition curve with a large enough effect; inconclusive = small, poorly fitted or top-dose-only effect, or another doubt; inactive = no such curve, though single readings can be large or run the other way; note: % is set by controls: 0 for no effect and ±100 for the full control effect
#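 Growth was read as firefly luciferase luminescence after a 48 h, 37 C, 5% CO2 exposure of compounds to reporter-bearing P. falciparum cultures (0.1% parasitemia, 2% hematocrit final) in Albumax-supplemented RPMI 1640.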
# Numbers without * were called inactive; u = inconclusive; x = not tested or not shown; ! = a repeat was not active; [ ] = another dose, or the depositor's remark. Unless noted, calls come from the whole dose curve. Potency is the fitted concentration of half-maximal effect.
SMILES,Pf growth 96h,NS1 inh,SARS PLpro yeast,Pf growth 48h
Cc1cc(C(=O)CSc2nnc(Cc3ccccc3)o2)c(C)n1Cc1ccc2c(c1)OCO2,u,-6%,1%,9.3µM*
CCOc1cc(/C=N/NC(=O)c2ccccn2)ccc1OC(=O)c1cccs1,9.3µM*,13%,u,29%
CC1CCCCC1NC(=O)c1cc2ccccc2o1 (stereo unspecified),u,0%,10%,22%
Cn1c(N)c(C(=O)COC(=O)c2cc(-c3ccco3)nc3ccccc23)c(=O)n(Cc2ccccc2)c1=O,9.3µM*,14µM*,-3%,u
CCN1CCN(C(=S)Nc2ccc3nc(N4CCN(CC)CC4)cc(C)c3c2)CC1,0%,21%,9%,6.6µM*
O=C1C=C(Nc2ccccc2)c2ccccc2C1=O,210%,2%,-2%,u
COc1ccc(Cc2nnc(SCC(=O)Nc3ccccc3C#N)o2)cc1,u,11%,1%,10%
Cc1ccc(NC(=O)C2CCCN2c2nn3c(=O)cc(C)nc3s2)cc1 (stereo unspecified),12µM*,0%,-6%,14%
O=C(COC(=O)Cn1nnc(-c2ccccc2)n1)Nc1cc(F)ccc1F,x,x,-3%,x
CCc1ccccc1NS(=O)(=O)c1ccc2c(c1)NC(=O)CC(=O)N2,8%,2%,-13%,-5%
Cc1cc(=O)oc2c(C)c3occc3cc12,65%,-14%,-2%,u
O=C1NC2(CCCCC2)C(=O)N1c1ccc(Cl)cc1,4.7µM*,-8%,-3%,15%
COc1ccc2nc3cc(Cl)ccc3c(Nc3ccc(O)c(CN4CCN(C)CC4)c3)c2c1,x,-3%,x,x
Cc1ccsc1C(=O)OC(C)C(=O)Nc1ccc(Cl)cn1 (stereo unspecified),x,x,-40%,x
NC(=S)Nc1ccc(C(F)(F)F)cc1Cl,32%,0%,-1%,u
Cc1oc(-c2ccc(Cl)cc2)nc1CS(=O)CC(=O)NCCCN1CCN(Cc2ccccc2)CC1 (stereo unspecified),9.3µM*,-2%,-1%,u
Cc1ccc(NC(=O)c2nc[nH]c2C(=O)NCC(=O)OC(C)(C)C)cc1,12%,0%,2%,3%
O=S(=O)(c1ccc2c(c1)OCCO2)N1CCN(c2nc(-c3cccnc3)nc3ccccc23)CC1,u,4%,0%,u
CCCN1CCC(N2CCN(c3ccc([N+](=O)[O-])cc3)CC2)CC1,5.9µM*,12%,-2%,u
Cc1ccc(CNC(=O)c2cc3c(=O)n(C)c4ccccc4c3n2C)o1,9.3µM*,-5%,-1%,x
COc1ccc(/C=C/C(=O)c2ccc(OC)cc2OC)cc1,1.7µM*,-8%,-5%,3µM*
CN(C)c1ccc(/C=C2\SC(=S)N(Nc3ncc(C(F)(F)F)cc3Cl)C2=O)cc1,147%,9%,2%,36%
COc1ccc(/C=N/NC(=O)c2cc(-c3ccccc3OC(C)C)nc3ccccc23)cc1CN1CCOCC1,2%,0%,-2%,3%
C/C(=C\C(=O)c1sccc1Cl)N(C)C,-18%,4%,1%,-5%
COc1cccc(/C=N/n2c(N)c(S(=O)(=O)c3cccs3)c3nc4ccccc4nc32)c1,u,-6%,4%,u
SMILES,Pf growth 96h,NS1 inh,SARS PLpro yeast,Pf growth 48h
CC(C)(C)c1ccc(CN(Cc2ccco2)Cc2nnnn2C2CCCC2)cc1,5.2µM*,17%,-2%,9.3µM*
NC(=O)c1ccccc1OCC(=O)NS(=O)(=O)c1ccc(Cl)cc1,x,-1%,4%,-3%
O=C(NCc1ccccc1)c1cc[n+](Cc2ccccc2)cc1,u,x,0%,u
CCCC1(c2ccccc2)NC(=O)N(CC(=O)Nc2cc(S(=O)(=O)N3CCOCC3)ccc2Cl)C1=O (stereo unspecified),13µM*,x,3%,-24%
COC(=O)[C@@H](CC(C)C)NS(=O)(=O)N(Cc1ccccc1)[C@@H](CC(C)C)C(=O)OC,u,x,0%,13µM*
COc1ccc(CCN2C(=O)c3[nH]nc(-c4ccccc4O)c3C2c2cccc(O)c2)cc1OC (stereo unspecified),13µM*,9%,-3%,10µM*
CCOc1ccccc1C(=O)N(Cc1sccc1C)C1CCS(=O)(=O)C1 (stereo unspecified),27%,4%,0%,u
CCC(CC)C(=O)Nc1nnc(S(=O)(=O)N2CCCc3ccccc32)s1,15µM*,8%,2%,-10%
COc1ccc(C2(CCN)CC(C)N(C)CC2C)cc1 (stereo unspecified),1.7µM*,6%,4%,0%
c1ccc(-n2nnnc2Sc2ncnc3sc4c(c23)CCCC4)cc1,1.7µM*,3%,7%,u
Cc1c(Br)c([N+](=O)[O-])nn1CC(=O)N1CCCc2ccccc21,2.3µM*,0%,2%,26%
C/C(=N\NC(=O)c1nnn(-c2nonc2N)c1CN1CCOCC1)c1ccc(CC(C)C)cc1,17%,-4%,1%,29%
Cc1cc(N2CCN(c3ccccc3)CC2)nc(-c2ccccc2O)n1,-18%,-97%,-9%,x
COc1ccc(CN(CC(=O)NCc2ccc(F)cc2)C(=O)CCC(=O)Nc2nccs2)cc1,4.7µM*,13%,1%,11%
C[C@H](O)CC1=C[C@H](O)[C@@H](C)OC1=O,57%,2%,1%,3%
OC(CN1CCCCC1)CN(c1ccccc1)c1ccccc1 (stereo unspecified),9.3µM*,-7%,1%,x
COc1ccc(-c2nnnn2C)cc1S(=O)(=O)Nc1ccc(C)cc1C,u,1%,1%,-3%
NC1=NC2(CCCC2)N=C(Nc2ccccc2)N1,1.5µM*,4%,0%,u
CCN(CC)S(=O)(=O)c1ccc(OC)c(NC(=O)C(C)Oc2ccc3c(C)cc(=O)oc3c2)c1 (stereo unspecified),9.3µM*,19%,2%,1.9µM*
O=C(NCCCN1CCOCC1)c1ccccc1N1C(=O)[C@@H]2Cc3c([nH]c4ccccc34)C(c3ccc(F)cc3)N2C1=O (stereo partly specified),u,-28%,2%,13µM*
Cc1ccc(C(C(=O)NC2CCCCC2)N2CCN(C(=O)c3ccco3)CC2)cc1 (stereo unspecified),-24%,-20%,2%,12µM*
CC(=O)N1CCOc2ccc(S(=O)(=O)N3CCCC(C)C3)cc21 (stereo unspecified),12µM*,17%,-11%,-7%
COc1ccc(CCNC(=O)c2sc3ccccc3c2Cl)cc1OC,137%,-8%,-27%,-4%
O=C(/C=C/c1ccccc1)NCC(=O)N/N=C/c1cccs1,u,-36%,0%,2%
CN1CCN(Cc2c(C(=O)N/N=C/c3cccc(Br)c3)nnn2-c2nonc2N)CC1,26%,6%,0%,u
CCn1c(C)nc2cc(C(=O)n3cc(C(=O)c4cc(F)ccc4O)cn3)ccc21,0.83µM*,-40%,0%,28%
O=C(Nc1ccc(Br)cc1)C1C2C=CC3(O2)C1C(=O)N(CCN1CCCCC1)C3C(=O)NC1CCCCC1 (stereo unspecified),u,-14%,8%,u
CC(C)(C)c1ccc(C(=O)N2CCN(C(=O)c3cccs3)CC2)cc1,x,x,-8%,x
